PubChem BioAssay (Tox21)
Records with an inconclusive call do not appear. Calls of active or inactive are those of the source. Unless noted, calls come from the whole dose curve; as a rule, active = well fitted curve in the direction sought with a large enough effect in the repeat runs; inconclusive = weak or mixed curves; inactive = no such curve, though single readings can be large; an effect the other way counts as inactive or inconclusive.

Key:
[1] = qHTS assay to identify small molecule agonists of the constitutive androstane receptor (CAR) signaling pathway - cell viability counter screen (AID 1224836); note: nearly all actives have a fitted effect of over 45% in size
In short: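 Cells were seeded and incubated 4 hrs. Compounds were added across 15 concentrations together with PK11195 at 0.75 uM final. Plates were incubated 23 hrs at 37 C. CellTiter-Fluor was added and fluorescence measured.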

[2] = qHTS assay to identify small molecule antagonists of the constitutive androstane receptor (CAR) signaling pathway - cell viability counter screen (AID 1224837); note: nearly all actives have a fitted effect of over 45% in size
In short: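 Cells are seeded, rested 4 hr at 37 C/5% CO2, dosed with compound (15-point series) and 50 nM CITCO, incubated a further 23 hr, and then CellTiter-Fluor reagent is added before fluorescence is read. The line is HepG2 with stable hCAR and CYP2B6-2.2kb.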

[3] = molecular target: Nuclear receptor subfamily 1 group I member 3 (Homo sapiens) (UniProt Q14994); assay: qHTS assay to identify small molecule antagonists of the constitutive androstane receptor (CAR) signaling pathway (AID 1224838);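 note: HepG2 cells stably expressing hCAR with CYP2B6 luciferase reporter stimulated by CITCO; nearly all actives have a fitted effect of over 40% in size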
Nuclear receptor subfamily 1 group I member 3 (Homo sapiens), sequence (Q14994 whole entry, looked up): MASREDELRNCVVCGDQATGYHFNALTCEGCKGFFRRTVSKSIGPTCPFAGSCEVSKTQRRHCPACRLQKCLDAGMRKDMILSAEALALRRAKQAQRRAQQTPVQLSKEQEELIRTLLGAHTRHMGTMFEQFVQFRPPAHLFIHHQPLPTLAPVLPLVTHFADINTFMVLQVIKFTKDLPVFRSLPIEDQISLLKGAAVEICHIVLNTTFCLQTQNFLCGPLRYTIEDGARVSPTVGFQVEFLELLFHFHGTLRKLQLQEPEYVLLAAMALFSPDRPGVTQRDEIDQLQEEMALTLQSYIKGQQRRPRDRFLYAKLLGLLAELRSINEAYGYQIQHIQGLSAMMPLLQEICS
In short: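 Luminescence from a CYP2B6-2.2kb promoter reporter in hCAR-expressing HepG2 cells reflects CAR signaling. Cells received compounds at 15 concentrations and 50 nM CITCO (final), then incubated 24 h at 37 C/5% CO2.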

[4] = qHTS assay to identify small molecule antagonists of the estrogen related receptor signaling pathway with the pleiotropic PPARgamma coactivator (PGC) from Tox21 10K library - cell viability counter screen (AID 1224840; active = well fitted cell-killing curve with a large enough effect in the repeat runs, not every such curve was filed as active; note: nearly all actives have a fitted effect of over 40% in size)
In short: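 Cell viability is measured by CellTiter-Fluor fluorescence in PGC/ERR cells that receive compounds after a 6-hour attachment period and are then incubated 17.5 hours at 37 C.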

[5] = qHTS assay to identify small molecule antagonists of the estrogen related receptor signaling pathway with the pleiotropic PPARgamma coactivator (PGC) from Tox21 10K library (AID 1224841; call rule not given here; note: actives are mostly falling curves and most rising ones were filed inactive; nearly all actives have a fitted effect of over 50% in size; note: potency is the fitted concentration of half-maximal effect)
In short: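 Cells stably carrying the PGC/ERR reporter, seeded at 2,000 per well, received pin-transferred compounds 6 h post-plating. Exposure lasted 18 h at 37 C. Signal: One-Glo luminescence.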

[6] = qHTS assay to identify small molecule agonists of the estrogen related receptor signaling pathway with the pleiotropic PPARgamma coactivator (PGC) from Tox21 10K library (AID 1224842); note: nearly all actives have a fitted effect of over 15% in size; note: potency is the fitted concentration of half-maximal effect
In short: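 PGC/ERR reporter cell line, 2,000 cells per well, incubated 6 h at 37 C before 23 nL compound in DMSO was added. After 18 h at 37 C, One-Glo luminescence read following 30 min at room temperature.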

[7] = molecular target: Thyrotropin receptor (Homo sapiens) (UniProt P16473); assay: qHTS assay to identify small molecule agonists of the thyroid stimulating hormone receptor (TSHR) signaling pathway (AID 1224843; calls by dose curve; note: nearly all actives have a fitted effect of over 45% in size; note: potency is the fitted concentration of half-maximal effect)
Thyrotropin receptor (Homo sapiens), sequence (P16473 whole entry, looked up): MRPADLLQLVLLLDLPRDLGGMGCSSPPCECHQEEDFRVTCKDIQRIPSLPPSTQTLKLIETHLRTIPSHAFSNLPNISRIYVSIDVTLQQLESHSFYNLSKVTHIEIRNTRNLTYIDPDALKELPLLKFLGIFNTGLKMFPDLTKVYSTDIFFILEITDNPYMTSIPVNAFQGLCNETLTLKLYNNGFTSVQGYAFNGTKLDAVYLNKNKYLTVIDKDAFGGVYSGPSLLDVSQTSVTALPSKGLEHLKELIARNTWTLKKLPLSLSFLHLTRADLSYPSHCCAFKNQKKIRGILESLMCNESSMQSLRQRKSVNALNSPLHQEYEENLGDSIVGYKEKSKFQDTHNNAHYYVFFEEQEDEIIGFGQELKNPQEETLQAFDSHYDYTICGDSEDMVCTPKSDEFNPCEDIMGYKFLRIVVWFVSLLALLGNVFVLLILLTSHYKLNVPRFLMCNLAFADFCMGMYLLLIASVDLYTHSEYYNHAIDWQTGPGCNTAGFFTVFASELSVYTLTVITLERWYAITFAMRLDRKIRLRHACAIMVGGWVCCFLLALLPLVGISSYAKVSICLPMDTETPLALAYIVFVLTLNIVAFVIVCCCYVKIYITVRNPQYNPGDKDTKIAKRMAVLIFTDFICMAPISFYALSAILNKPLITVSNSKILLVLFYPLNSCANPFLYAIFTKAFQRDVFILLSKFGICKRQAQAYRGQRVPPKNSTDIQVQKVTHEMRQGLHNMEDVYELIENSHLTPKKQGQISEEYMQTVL
In short: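 HEK293/TSHR, 800 cells/well; cpd 30 min RT; add cAMP-d2 + anti-cAMP-cryptate, 1 h RT; fluorescence read on plate reader. 15-pt titration, n=3.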

[8] = qHTS assay to identify small molecule agonists of the hypoxia (HIF-1) signaling pathway - cell viability counter screen (AID 1224844; calls by dose curve; note: nearly all actives have a fitted effect of over 50% in size; note: potency is the fitted concentration of half-maximal effect)
In short: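 Viability counter screen: HRE-bla ME-180 cells plated 5 hrs before compound addition, treated 17 hrs at 37C and 5% CO2, then CellTiter-Glo added after the FRET reporter read; luminescence after 30 min.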

[9] = qHTS assay to identify small molecule agonists of the hypoxia (HIF-1) signaling pathway (AID 1224846; active = well fitted activation curve with a large enough effect in the signal ratio in the repeat runs, not every such curve was filed as active; the % refers to the signal ratio)
In short: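 Agonist mode reporter screen. ME-180 cells stably expressing bla under HRE control received test compounds in DMSO for 17 hrs (37C, 5% CO2), and beta-lactamase activity was then detected with the CCF4-AM FRET substrate.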

[10] = qHTS assay to identify small molecule agonists of H2AX - cell viability counter screen (AID 1224847; calls by dose curve; note: top concentration of the series differs between compounds; nearly all actives have a fitted effect of over 30% in size)
In short: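 Cytotoxicity counter screen in wild-type CHO-K1 cells: a 3 hr compound treatment at 37C across 15 concentrations, followed by CellTiter-Glo luminescence to gauge viable cells.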

[11] = qHTS assay to identify small molecule antagonists of the estrogen related receptor (ERR) signaling pathway from Tox21 library (AID 1224848); note: nearly all actives have a fitted effect of over 50% in size; note: potency is the fitted concentration of half-maximal effect
In short: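 Compounds dissolved in DMSO are pin-transferred onto ERR reporter cells (2,000 per well) that have settled for 6 h at 37 C. Plates then incubate 18 h at 37 C before ONE-Glo luciferase reagent and a luminescence read 30 min later.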

[12] = qHTS assay to identify small molecule agonists of the estrogen related receptor (ERR) signaling pathway from Tox21 library (AID 1224849; calls by dose curve; note: nearly all actives have a fitted effect of over 15% in size); settings: ERR reporter cell line, ONE-Glo luciferase, 18 h; at 92.4 µM (top of the series) unless noted
In short: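 Quantitative HTS in agonist format: NTP ERR cell line, compounds transferred in DMSO after 6 h plating, 18 h incubation at 37 C, ONE-Glo luminescence endpoint.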

[13] = qHTS RealTime-Glo MT Cell Viability Assay in HepG2 cells - 24 hour (AID 1224867); note: nearly all actives have a fitted effect of over 50% in size; note: potency is the fitted concentration of half-maximal effect
In short: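 Viability was tracked continuously by NanoLuc luminescence from prosubstrate reduced by living HepG2 cells, at successive time points over 40 h of compound exposure. Cells with reagent were preincubated 5 h at 37 °C before compound addition.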

[14] = qHTS RealTime-Glo MT Cell Viability Assay in HEK293 cells - 32 hour (AID 1224868); note: nearly all actives have a fitted effect of over 50% in size; note: potency is the fitted concentration of half-maximal effect; for activity change, negative = cytotoxic: top concentration of the series differs between compounds
In short: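 Viability tracked continuously by luminescence as live cells reduce a prosubstrate for NanoLuc; HEK293 cells preincubated 5 h, compound-treated at 37 C, and read at 0, 8, 16, 24, 32 and 40 h.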

[15] = A CellTox Green Cytotoxicity Assay to monitor cytotoxicity in HEK293 cells - 0 hour (AID 1224869); note: nearly all actives have a fitted effect of over 50% in size
In short: (§1)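 Dead-cell fluorescence measured kinetically: asymmetric cyanine dye, HEK293, 600 cells/well, 5 h settle, 23 nL cpd/DMSO, 37 C, reads 0–40 h every 8 h.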

[16] = A CellTox Green Cytotoxicity Assay to monitor cytotoxicity in HEK293 cells - 40 hour (AID 1224871); note: nearly all actives have a fitted effect of over 45% in size
In short: as §1

[17] = molecular target: Luciferin 4-monooxygenase (Photinus pyralis) (UniProt P08659); assay: qHTS assay to identify small molecule inhibitors of firefly luciferase (AID 1224835); note: nearly all actives have a fitted effect of over 25% in size; note: potency is the fitted concentration of half-maximal effect
Luciferin 4-monooxygenase (Photinus pyralis), sequence (P08659 whole entry, looked up): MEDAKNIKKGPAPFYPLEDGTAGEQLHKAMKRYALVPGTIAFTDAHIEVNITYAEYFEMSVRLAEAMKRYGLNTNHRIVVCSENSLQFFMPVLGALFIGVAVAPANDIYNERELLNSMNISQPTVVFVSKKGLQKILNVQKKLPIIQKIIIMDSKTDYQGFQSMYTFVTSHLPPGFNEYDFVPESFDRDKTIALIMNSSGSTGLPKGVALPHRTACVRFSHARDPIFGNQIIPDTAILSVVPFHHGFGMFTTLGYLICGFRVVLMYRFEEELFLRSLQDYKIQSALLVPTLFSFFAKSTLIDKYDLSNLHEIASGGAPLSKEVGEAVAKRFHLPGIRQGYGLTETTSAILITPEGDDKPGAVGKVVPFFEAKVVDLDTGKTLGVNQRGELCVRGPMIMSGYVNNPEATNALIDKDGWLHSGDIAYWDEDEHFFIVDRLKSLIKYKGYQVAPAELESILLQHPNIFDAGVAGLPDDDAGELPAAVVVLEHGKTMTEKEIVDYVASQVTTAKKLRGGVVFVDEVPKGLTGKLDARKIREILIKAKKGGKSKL
In short: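 Biochemical qHTS: compounds run as interplate titrations against purified firefly enzyme, with D-luciferin and ATP each at its KM concentration. Light output recorded by CCD imaging.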

[18] = qHTS assay to identify small molecule agonists of H2AX (AID 1224845; active = well fitted activation curve with a large enough effect in the signal ratio in the repeat runs, not every such curve was filed as active; the % refers to the signal ratio)
In short: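 Wild-type CHO-K1 cells, plated overnight, exposed 3hr at 37C to 15 concentrations (0.76% DMSO final). Lysed, then HTRF anti-pH2AX (S139) cryptate and anti-H2AX-d2 antibodies, 24 hr room temperature; 665/620 nm emission read.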

[19] = qHTS RealTime-Glo MT Cell Viability Assay in HepG2 cells - 40 hour (AID 1224870); note: nearly all actives have a fitted effect of over 50% in size; note: potency is the fitted concentration of half-maximal effect
In short: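 HepG2 cells (600/well) mixed with RealTime-Glo MT reagent, settled 5 h at 37 C/5% CO2 before compound addition. Nonlytic NanoLuc luminescence from viable-cell prosubstrate reduction read repeatedly during 40 h treatment at 37 C.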

[20] = molecular target: Nuclear receptor subfamily 1 group I member 3 (Homo sapiens) (UniProt Q14994); assay: qHTS assay to identify small molecule agonists of the constitutive androstane receptor (CAR) signaling pathway (AID 1224839);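 note: HepG2 cells stably carrying human CAR and a CYP2B6 luciferase reporter; nearly all actives have a fitted effect of over 15% in size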
In short: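 Cells were plated and incubated 4 hrs, then dosed with compounds at 15 concentrations. PK11195 was added to 0.75 uM final. After 24 hrs at 37 C, luciferase luminescence was measured.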
% is set by controls: 0 for no effect and ±100 for the full control effect.

C1CCOC1
inactive: Potency [1] | Potency [2] | Potency [3] | Potency [4] | Potency [5] | Potency [6] | Potency [7] | Potency [8] | outcome [9] | Potency [10] | Potency [11] | activity change, positive = activation [12] 1.79% | Potency [13] | Potency [14] | Potency [15] | Potency [16]

NC(Cc1ccc(F)cc1)C(=O)O (configuration not stated)
inactive: activity change, negative = inhibition [17] 1.28% [at 10.5 µM] | viability change, negative = cytotoxic [4] 2.83% [at 8.39 µM] | activity, negative = inhibition [5] 25.2% [at 8.39 µM] | activation [6] 1.4% [at 8.39 µM] | activation [7] 1.31% [at 8.39 µM] | activity change, negative = cytotoxicity [8] 1.08% [at 6.97 µM] | activation (H2AX phosphorylation) [18] -2.92% [at 14 µM] | activity change, negative = cytotoxicity [10] 0.454% [at 14 µM] | activity, negative = inhibition [11] 1.15% [at 8.39 µM] | activity change, positive = activation [12] 0.59% [at 8.39 µM] | activity change, negative = cytotoxicity [13] -1.43% [at 6.97 µM] | activity change, negative = cytotoxic [14] -0.0847% [at 6.97 µM] | cytotoxicity [15] 7.03% [at 6.97 µM] | activity change, negative = cytotoxic [19] -10.7% [at 6.97 µM] | cytotoxicity increase [16] 10% [at 6.97 µM]

O=C(CC(=O)C(F)(F)F)c1ccccc1
active: Potency [6] 6.2 µM | Potency [7] 17.5 µM
inactive: Potency [1] | Potency [2] | Potency [3] | Potency [5] | Potency [18] | Potency [10] | Potency [11] | activity change, positive = activation [12] -6.03% | Potency [13] | Potency [14] | Potency [15] | Potency [16]

CC(=O)Oc1cc(C(C)C)c(OCCN(C)C)cc1C
inactive: Potency [17] | Potency [3] | Potency [4] | Potency [7] | Potency [8] | Potency [18] | Potency [10] | Potency [13] | Potency [15] | Potency [19] | Potency [16]

Cc1ccccc1C(=O)Nc1ccc(C(=O)N2CCCC(O)c3cc(Cl)ccc32)c(C)c1 (configuration not stated)
inactive: Potency [1] | Potency [2] | Potency [3] | Potency [4] | Potency [5] | Potency [6] | Potency [8] | Potency [18] | outcome [9] | activity change, positive = activation [12] -27% [at 42.5 µM] | Potency [13] | Potency [15] | Potency [16]

CC(C)C[C@H](NC(=O)OCC1c2ccccc2-c2ccccc21)C(=O)O
inactive: Potency [4] | Potency [5] | Potency [7] | Potency [8] | Potency [18] | outcome [9] | Potency [10] | Potency [11] | Potency [13] | Potency [14] | Potency [15] | Potency [19] | Potency [16]
active: Potency [17] 3.56 µM | Potency [6] 15.4 µM | activity change, positive = activation [12] 147%

CC(C)C1=CC2=CC[C@@H]3[C@](C)(CCC[C@@]3(C)C(=O)O)[C@H]2CC1
inactive: Potency [1] | Potency [2] | Potency [3] | Potency [20] | Potency [4] | Potency [6] | Potency [18] | Potency [10] | activity change, positive = activation [12] -16.7% | Potency [13] | Potency [14] | Potency [15] | Potency [19] | Potency [16]
active: Potency [8] 43.6 µM

CC[C@H]1CC[C@H](NCc2cc3c(cc2OC)[C@H]2C[C@H]2C(=O)N3C)[C@H](c2ccccc2)N1
inactive: Potency [17] | Potency [6] | Potency [7] | Potency [8] | Potency [18] | outcome [9] | Potency [10] | activity change, positive = activation [12] -40.9% | Potency [13] | Potency [15] | Potency [19] | Potency [16]
active: Potency [5] 21.7 µM | Potency [11] 27.3 µM | Potency [14] 19.5 µM

ICCc1ccccc1
inactive: Potency [1] | Potency [2] | Potency [4] | Potency [5] | Potency [6] | Potency [7] | Potency [10] | activity change, positive = activation [12] -17.9% | Potency [14] | Potency [15]
active: Potency [13] 19.1 µM | Potency [19] 9.57 µM
